Holding throughout (experiment): NCI-60 one-dose screen, 48 h (100 = growth as untreated, 0 = no growth, -100 = all killed)
Test [1] has as its system NCI-H23 lung. As to conditions: 10 µM unless noted.
The subject of test [2] is NCI-H226 lung. As to conditions: 10 µM unless noted.
In test [3] the test system is NCI-H322M lung. As to conditions: 10 µM unless noted.
In test [4] the test system is HOP-62 NSCLC. As to conditions: 10 µM unless noted.
The subject of test [5] is NCI-H460 lung. As to conditions: 10 µM unless noted.
For test [6], the system named is HOP-92 NSCLC. As to conditions: 10 µM unless noted.
The test system of test [7] is NCI-H522 lung. As to conditions: 10 µM.
Test [8] deals with 786-0 renal. As to conditions: 10 µM unless noted.
In test [9] the test system is COLO 205 colon. As to conditions: 10 µM unless noted.
The test system of test [10] is DU-145 prostate. As to conditions: 10 µM unless noted.
The test system of test [11] is K-562 leukemia. As to conditions: 10 µM unless noted.
Test [12] has as its system MALME-3M melanoma. As to conditions: 10 µM unless noted.
In test [13] the test system is MDA-MB-231 breast. As to conditions: 10 µM unless noted.
Test [14] concerns RXF 393 renal. The settings on record: 10 µM unless noted.
For test [15], the system named is SF-268 CNS. The settings on record: 10 µM unless noted.
Test [16] has as its system SF-295 CNS. The settings on record: 10 µM unless noted.
Test [17] deals with SF-539 CNS. As to conditions: 10 µM unless noted.
Test [18] concerns UACC-257 melanoma. The settings on record: 10 µM unless noted.
The subject of test [19] is M14 melanoma. The settings on record: 10 µM unless noted.

This is part of a sample that, as a whole, favours compounds with a hit. Of some 83,000 tested, about 20% had one in any assay.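 96-well plates, one dose, 48 hours. Percent growth reported; active if below 10.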 Unmarked numbers belong to inactive results. Active and inactive are the calls of the source.

On to `C[C@H]1O[C@@H](O[C@H]2[C@@H](O)C[C@H](O[C@H]3[C@@H](O)C[C@H](O[C@H]4CC[C@]5(C)C6C[C@@H](O)[C@]7(C)[C@@H](C8=CC(=O)OC8)CC[C@]7(O)C6CC[C@@H]5C4)O[C@@H]3C)O[C@@H]2C)C[C@H](O)[C@@H]1O` (stereo partly drawn), for which the growth in test [1] was -54.9% (active); in test [2], -100% (active); in [3], -75.3% (active); in test [4] it was -100% (active); in test [5], -95.1% (active); in test [6] it was -26% (active). In addition, the growth in [7] is -83.9% (active); in test [8], -91.7% (active); in test [9], -85.9% (active); in test [10] it was -100% (active); in test [11], -24.2% (active); in [12] it was -57.2% (active). Moreover, the growth in test [13] is -83.6% (active); in [14], -22.4% (active); in test [15], -100% (active); in test [16], -99.9% (active); in [17] it was -96.2% (active); in test [18], -100% (active). In addition, the growth in test [19] was -81.6% (active).

Take `Cc1cc(Br)c(C)cc1Br`: the growth in [1] is 97.9%; in [2] it was 94.4%; in [3], 96.4%; in test [4] it was 99.4%; in test [5], 114%; in [6], 91.4%. The growth is 96% in [7]; 101% in test [8]; 110% in [9]; 102% in test [10]; 89.8% in test [11]; 121% in [12]. For the same compound, the growth was 111% in test [13]; 106% in [14]; 100% in test [15]; 89.2% in test [16]; 103% in test [17]; 94.4% in test [18]. In addition, the growth in [19] was 100%.

Consider `CSc1nc2nc3c(c(-c4ccc(C)cc4)c2c(=O)[nH]1)CN(C)C/C3=C\c1ccc(C)cc1`, for which the growth in test [1] was 88.4%; in test [2], 102%; in [3], 103%; in test [4], 115%; in test [5], 111%; in test [6], 97.3%. In addition, the growth was 93.2% in test [7]; 111% in test [8]; 121% in test [9]; 99.4% in [10]; 103% in test [11]; 120% in test [12]. For the same compound, the growth in test [13] is 86.3%; in [14], 109%; in [15], 90.9%; in [16] it was 111%; in test [17], 124%; in [18], 79.7%. In addition, in test [19], the growth is 104%.

Regarding `COc1cc(-c2nc3nc4sc(C)c(C)c4c(=O)n3[nH]2)cc(OC)c1OC`, the growth is 94.1% in test [1]; 112% in [2]; 93% in test [3]; 74.2% in test [4]; 92.9% in test [5]; 70.8% in [6]. The growth is 61.4% in [7]; 87.9% in test [8]; 94.2% in test [9]; 99.7% in [10]; 47% in test [11]; 59.6% in [12]. Also, the growth in [13] is 91.2%; in test [14], 78.9%; in test [15], 95.9%; in test [16], 60.5%; in test [17] it was 83.4%; in test [19], 78.2%.

Consider `Cc1ccc(-c2csc(N)n2)cc1`, for which the growth was 102% in [1]; 97.4% in [2]; 107% in test [3]; 110% in test [4]; 102% in test [5]; 70.7% in [6]. Also, the growth in [7] was 98.8%; in test [8], 98.3%; in test [9], 115%; in [10] it was 123%; in test [11], 94.4%; in [12], 124%. Moreover, the growth in test [13] was 96.6%; in [14], 110%; in [15], 101%; in test [16], 110%; in [17], 102%; in [18], 79.9%. Further, the growth in [19] was 102%.

Turning to `COc1cc(/C=C2\CN(C)CC3=C2Nc2nc(SC)[nH]c(=O)c2C3c2cc(OC)c(OC)c(OC)c2)cc(OC)c1OC` (stereo not drawn), the growth is 49.4% in [1]; 72.1% in test [2]; 86.7% in test [3]; 69.8% in test [4]; 10.1% in [5]; 82.7% in test [6]. For the same compound, the growth in [7] is 37.8%; in [8], 67.4%; in [9], 31.2%; in test [10], 7.76% (active); in test [11], 8.74% (active); in test [12], 81.2%. In addition, the growth in test [13] was 37.6%; in test [14], 69.7%; in test [15], 37.4%; in test [16], 63.8%; in [17], 34.8%; in test [18], 53.9%. In addition, in test [19], the growth was 24.3%.

For `CN1CCN(CCCOc2ccc3ncnc(Nc4ccc(OCc5cccc(F)c5)c(Cl)c4)c3c2)CC1`, the growth is 54.9% in [1]; 88.8% in test [2]; -9.88% (active) in [3]; 19.7% in test [4]; -68.9% (active) in [5]; 35% in test [6]. Also, the growth is -43.4% (active) in test [7]; -86.6% (active) in test [8]; -46.5% (active) in [9]; 18.8% in test [10]; -26.9% (active) in test [11]; -78.6% (active) in test [12]. Moreover, the growth in test [13] is -78.7% (active); in [14], -80.4% (active); in test [15], -43% (active); in test [16], -57.4% (active); in [17] it was -88.9% (active); in test [19] it was -83.4% (active).

Take `COCCCNS(=O)(=O)c1ncnc2nc[nH]c12`: the growth is 96.4% in test [1]; 134% in test [2]; 119% in test [3]; 93.4% in [4]; 105% in [5]; 120% in [6]. For the same compound, the growth is 119% in [7]; 98.9% in test [8]; 112% in test [9]; 98.5% in [10]; 109% in test [11]; 107% in test [12]. Further, the growth was 124% in [13]; 106% in test [15]; 129% in test [16]; 99.1% in test [17]; 92.6% in test [19].

(Values after PubChem BioAssay (NCI).)
